Screening results from PubChem BioAssay.
DUX4 inh – inhibitors of DUX4-driven ZSCAN4 reporter expression, primary screen, 293T cells, Gaussia and Italica luciferase; AID 1224904, 2016; activity change, negative = inhibition, % (test concentration not listed); actives 0.8% (n = 37,000); 293T-iDUX4 ZSCAN4-Gaussia luciferase reporter, 24 h; stronger effect = lower value;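 active = mean inhibition of at least 10% in the main channel, exceeding the control channel by a set limit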;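 note: 0% = median of neutral control wells and -100% = median of positive control wells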
* marks the source's active call; other numbers are inactive results; ! = a repeat was not active. This excerpt belongs to a sample that is enriched for hits.

SMILES	DUX4 inh
CC(=O)NC[C@H]1[C@@H](c2ccc(C3=CCCC3)cc2)[C@@H](CO)N1C(=O)C1CCC1	-4
COc1ccc2c3c(n(C)c2c1)[C@H](CO)N(CC1CC1)CC31CN(C(=O)NC2CCCC2)C1	2
O=C(NCCN1CCCCC1)[C@H]1[C@H](CO)[C@H]2Cn3c(cccc3=O)[C@H]2N1Cc1ccccn1	3
O=C(c1cccc(F)c1)N1CC2(C1)[C@H](c1ccccc1)[C@H](CO)N2C(=O)C1CC1	-1
CC(=O)N1C[C@@H]2[C@H](c3ccccc31)[C@@H](CO)N2C(=O)CC1CC1	1
CN(C)C(=O)c1ccc(-c2ccc(C3[C@@H]4CN(Cc5cncnc5)C[C@H]3N4)cc2)cc1 (some centres undefined)	17
C[C@H](CO)N1C[C@H](C)[C@H](CN(C)C(=O)c2ccncc2)OCCCC[C@H](C)Oc2ccc(NS(=O)(=O)c3cn(C)cn3)cc2C1=O	-3
O=C(Nc1cccc(F)c1)N1C[C@@H]2N[C@H](C1)C2c1ccc(-c2ccc(F)cc2)cc1 (some centres undefined)	9
COc1ccc(S(=O)(=O)Nc2ccc3c(c2)C(=O)N([C@@H](C)CO)C[C@H](C)[C@@H](CN(C)C(=O)Nc2c(C)noc2C)OCCCC[C@H](C)O3)cc1	3
C[C@@H]1CN([C@@H](C)CO)C(=O)c2c(c3ccccc3n2C)-c2ccccc2CO[C@@H]1CN(C)Cc1ccc(Cl)c(Cl)c1	12
COc1ccccc1-c1ccc(C2[C@H]3CNC[C@@H]2N3Cc2ccc(F)cc2)cc1 (some centres undefined)	17
COc1ccccc1CNC(=O)C[C@@H]1CC[C@H]2[C@@H](COC[C@@H](O)CN2Cc2ccc3c(c2)OCO3)O1	-2
Cc1ccccc1-c1ccc([C@@H]2[C@@H](CO)N3CCCCN(S(C)(=O)=O)C[C@H]23)cc1	3
CCCC(=O)N1CCC2(CC1)CN(Cc1ccncc1)[C@@H](CO)c1[nH]c3cc(OC)ccc3c12	2
C[C@@H]1CN([C@@H](C)CO)C(=O)c2c(c3ccccc3n2C)-c2ccccc2CO[C@H]1CN(C)Cc1cccc2c1OCCCO2	-31*
CC(C)C#Cc1ccc([C@@H]2[C@@H](CO)N3CCCCN(C(=O)c4ccc(F)cc4)C[C@H]23)cc1	0
COc1ccc(C#Cc2ccc([C@@H]3[C@H]4CN(Cc5ccncc5)CCCCN4[C@H]3CO)cc2)cc1	-36*
Cc1ccc(S(=O)(=O)Nc2ccc3c(c2)C(=O)N([C@H](C)CO)C[C@H](C)[C@@H](CN(C)C(=O)NC2CCCCC2)OCCCC[C@H](C)O3)cc1	3
O=C(C[C@H]1C[C@@H]2c3cc(NC(=O)Nc4ccccc4F)ccc3O[C@@H]2[C@H](CO)O1)NCc1cc(F)ccc1F	0
OC[C@@H]1[C@@H](c2ccc(C#CC3(O)CCCC3)cc2)[C@H]2CN(Cc3ccncc3)CCCCN12	13
COc1ccc(S(=O)(=O)Nc2ccc3c(c2)C(=O)N([C@H](C)CO)C[C@H](C)[C@H](CN(C)S(=O)(=O)c2ccc(Cl)cc2)OCCCC[C@H](C)O3)cc1	-2
C[C@@H]1CN([C@@H](C)CO)C(=O)Cc2cc(NC(=O)Cc3cn(C)c4ccccc34)ccc2O[C@H]1CN(C)S(=O)(=O)c1cccs1	-3
CO[C@@H]1CC[C@H]2CCN(C)C(=O)[C@H](C)CN(C)C(=O)c3cc(C#N)ccc3OC[C@@H]1O2	-1
CCCC(=O)N1CC2(C1)CN(Cc1ccncc1)[C@H](CO)c1[nH]c3cc(OC)ccc3c12	10
CCC(=O)N1CC(=O)N2[C@H](C1)[C@H](c1ccc(-c3cccnc3)cc1)[C@@H]2CO	21
SMILES	DUX4 inh
CN(C)C(=O)c1ccc(-c2cccc(-c3nc(C(=O)N(C)C)cc4c3[C@@H](CCO)N([S@](=O)C(C)(C)C)C4)c2)cc1	1
CCCC(=O)N1CC2(CCN(C(=O)NC(C)C)CC2)c2c([nH]c3cc(OC)ccc23)[C@H]1CO	13
C/C=C/c1ccc([C@H]2[C@@H](CO)N(C(C)=O)[C@@H]2CNC(=O)NCCC)cc1	4
C/C=C/c1ccc(C2[C@H]3CNC[C@@H]2N3Cc2nccs2)cc1 (some centres undefined)	9
Cc1cccc(-c2ccc([C@@H]3[C@@H](CO)N4C(=O)CN(C(=O)NC5CCCCC5)C[C@@H]34)cc2)c1	-5
C[C@@H]1CN([C@@H](C)CO)C(=O)c2c(c3ccccc3n2C)-c2ccccc2CO[C@@H]1CN(C)Cc1ccc(C(F)(F)F)cc1	-27*
c1cc(-c2ccc(C3[C@@H]4CN(Cc5nccs5)C[C@H]3N4)cc2)ccn1 (some centres undefined)	-1
O=C(C1CCCC1)N1CC2(C1)[C@@H](c1ccccc1)[C@@H](CO)N2Cc1ccc(Cl)cc1	-8
Cc1cccc(-c2ccc([C@@H]3[C@H]4CN(CCC(F)(F)F)CCCCN4[C@H]3CO)cc2)c1	-31*
Cc1ccccc1S(=O)(=O)N1CCCCN2[C@H](C1)[C@H](c1ccc(-c3cccc(F)c3)cc1)[C@@H]2CO	-19*
COCC#Cc1ccc([C@@H]2[C@H](CO)N3CCCCN(Cc4ccncc4)C[C@@H]23)cc1	17
C[C@@H]1CN([C@@H](C)CO)C(=O)c2ccccc2-c2ccccc2CO[C@H]1CN(C)Cc1ccccc1C(F)(F)F	-7
O=C(c1ccc2c(c1)OCO2)N1CC[C@@H]2[C@H](CO)Nc3ccc(C#Cc4ccccc4)cc3[C@@H]21	-54*
Cc1ccccc1-c1ccc([C@H]2[C@H](CO)N3CCCCN(S(=O)(=O)c4ccc(F)cc4)C[C@@H]23)cc1	-56*
O=C(NC1CCCC1)N1CC2(C1)[C@@H](c1ccccc1)[C@@H](CO)N2CC1CC1	13
COc1cccc(S(=O)(=O)N2[C@@H]3CNC[C@H]2C3c2ccc(-c3ccccc3F)cc2)c1 (some centres undefined)	3
COc1ccc(CN2CC3(C2)CN(C(=O)Nc2ccc(F)cc2)[C@@H](CO)c2[nH]c4cc(OC)ccc4c23)cc1	-39*
C/C=C/c1ccc([C@@H]2[C@H](CO)N3CCCCN(C(=O)Nc4ccc(OC)cc4)C[C@@H]23)cc1	18
O=C(NC1CCCCC1)N1CC2(C1)[C@H](c1ccccc1)[C@H](CO)N2CC1CC1	-1
COc1ccc2c3c([nH]c2c1)[C@H](CO)N(CC1CC1)CC31CN(C(=O)c2ccccc2)C1	-24*
COCC(=O)N1CC2(C1)[C@@H](c1ccc(-c3ccccc3)cc1)[C@@H](CO)N2C(=O)COC	0
C(=C\c1ccc(C2[C@@H]3CN(Cc4nccs4)C[C@H]2N3)cc1)/c1ccccc1 (some centres undefined)	-32*!
CCC(=O)N1C[C@@H](O)COC[C@H]2O[C@@H](CC(=O)NCc3cc(F)cc(F)c3)CC[C@@H]21	10
O=C(C1CCCC1)N1CC2(C1)[C@H](c1ccccc1)[C@@H](CO)N2Cc1ccccc1F	-45*
C[C@@H]1CCCCO[C@@H](CN(C)C(=O)Nc2ccc3c(c2)OCO3)[C@H](C)CN([C@@H](C)CO)C(=O)c2cc(NC(=O)Nc3ccc(C(F)(F)F)cc3)ccc2O1	-2
CN1c2ccc(-c3ccccc3F)cc2[C@@H]2[C@@H](CCN2C(=O)c2ccccn2)[C@H]1CO	4
C[C@H](CO)N1C[C@H](C)[C@@H](CN(C)Cc2ccc(Cl)c(Cl)c2)Oc2ccc(NC(=O)C3CCCCC3)cc2CC1=O	2
CO[C@H]1CN(C)C(=O)c2cc(NC(=O)CC(F)(F)F)ccc2OC[C@@H](C)N(C(C)=O)C[C@H]1C	1
CCCC#Cc1ccc([C@H]2[C@H]3CN(S(=O)(=O)Cc4ccccc4)CCCCN3[C@H]2CO)cc1	11
COc1ccc(C#Cc2ccc([C@@H]3[C@@H](CO)N4CCCCN(Cc5ccccc5F)C[C@H]34)cc2)cc1	-19*
